Bioassay records from PubChem BioAssay.
HTR5A inv ag – HTR5A inverse agonists in luminescence cell assay, primary screen, counter-screen for OPRM1-OPRD1 heterodimer inverse agonist project, full-deck HTS; 5-hydroxytryptamine receptor 5A (Homo sapiens), P47898; inhibition, % at 9.3 µM; HTR5A cell line, inverse agonism; actives 0.083% (n = 340,000); in the data active means inhibition mostly above about 23%, no sharp cut-off; inactive means mostly below about 18%
Target sequence (P47898 whole entry, looked up): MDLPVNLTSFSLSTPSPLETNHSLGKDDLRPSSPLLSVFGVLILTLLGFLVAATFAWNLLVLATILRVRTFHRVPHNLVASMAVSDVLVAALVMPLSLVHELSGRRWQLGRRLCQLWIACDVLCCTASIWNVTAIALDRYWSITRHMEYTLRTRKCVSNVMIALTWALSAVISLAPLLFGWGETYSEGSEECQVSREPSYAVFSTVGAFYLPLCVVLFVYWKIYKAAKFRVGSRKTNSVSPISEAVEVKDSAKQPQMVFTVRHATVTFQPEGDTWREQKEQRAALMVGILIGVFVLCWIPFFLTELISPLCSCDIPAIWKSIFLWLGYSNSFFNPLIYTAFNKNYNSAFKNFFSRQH
HTR5A ag ctr – HTR5A agonists in luminescence cell assay, primary screen, counter-screen for OPRM1-OPRD1 heterodimer agonist project, full-deck HTS | 5-hydroxytryptamine receptor 5A (Homo sapiens), P47898 | actives 0.61% (n = 340,000) | activation, % at 9.3 µM | cell-based | AID 504692, 2011; in the data active means activation mostly above about 9.5%, no sharp cut-off; inactive means mostly below about 7.6%
MOR-DOR ag-1 – agonists of OPRM1-OPRD1 heterodimerization, primary screen, cell-based, luminescence; Mu-type opioid receptor (Homo sapiens) + Delta-type opioid receptor (Homo sapiens), …; cells; activation, % at 9.3 µM; actives 0.3% (n = 340,000)
OPRM1-OPRD1 inv – inverse agonists of MOR-DOR heterodimerization, primary screen, cell-based, luminescence. inhibition, % at 9.3 µM. AID 504357, 2011. cell-based MOR-DOR heterodimer luminescence, inverse agonism. actives 0.21% (n = 340,000). Mu-type opioid receptor (Homo sapiens) + Delta-type opioid receptor (Homo sapiens), …; in the data active means inhibition above about 22%, passing the limit was not always enough
MOR-DOR ag-2 – OPRM1-OPRD1 heterodimerization promoters, counter-screen for HTR5A agonist project, cell-based, luminescence | AID 504913, 2011 | actives 13% (n = 800) | shares compounds with HTR5A ag ctr | U2OS counter-screen cells, complementation luminescence, 3 h | activation, % at 9.3 µM
HTR5A ag conf – HTR5A agonists, retest of hits, confirmation, cell-based, luminescence | shares compounds with HTR5A ag ctr | HTR5A agonist cell assay | activation, % at 9.3 µM | actives 17% (n = 800) | AID 504915, 2011; in the data active means activation above about 17%
Large screens that a line does not name were inactive (follow-up assays come after a bar, where shown); ! = not confirmed by another sample. Only some compounds are listed: those with a hit (about 1.1% of all), similar ones and a draw of the others. Unless noted, no stated cut-off is given here; in the data, active means activation above about 18%; inactive means the rest.

COc1ccc(NC(=O)O/N=C2/CCCc3ccc(OC)cc32)cc1	HTR5A ag ctr 19 | MOR-DOR ag-2 inactive | HTR5A ag conf 28
Cc1ccc2oc(=O)c3cnn(CC(=O)NC4CCCCC4C)c3c2c1 (configuration not stated)	HTR5A ag ctr 20.8 | MOR-DOR ag-2 inactive | HTR5A ag conf inactive
CC(C)(C)N(Cc1ccccc1)C(=O)c1cc2ccccc2o1	none
COc1cc2nc(N3CCN(c4cc(C)ccc4C)CC3)nc(N)c2cc1OC	HTR5A ag ctr 17 | MOR-DOR ag-2 inactive | HTR5A ag conf inactive
O=C(NCCc1c[nH]c2ccccc12)C(=O)NCC1OCCN1S(=O)(=O)c1ccc(F)cc1 (configuration not stated)	none
C/C(=N\NS(=O)(=O)c1ccc(C)c([N+](=O)[O-])c1)c1cc2ccccc2o1	HTR5A ag ctr 27.1 | MOR-DOR ag-2 18.9 | HTR5A ag conf inactive
Cc1ccc(C(=O)Nc2ccc(N3CCN(C(=O)c4ccco4)CC3)cc2)c(Cl)c1	none
O=[n+]1c2c(n([O-])c3cc(F)c(N4CCCC4)cc31)CCCC2	HTR5A ag ctr 15 | MOR-DOR ag-2 inactive | HTR5A ag conf 40
Cc1ccc(Nc2cc(C)c(O)c(C)c2)cc1	none
CC1(C)Cc2c(C#N)c(N3CCN(C(=O)c4ccco4)CC3)nc(-c3ccco3)c2CS1	HTR5A ag ctr 18 | MOR-DOR ag-2 inactive | HTR5A ag conf inactive
C=CCN1CCc2c(cc(O)c(O)c2Cl)C(c2ccccc2)C1 (configuration not stated)	HTR5A ag ctr 26 | MOR-DOR ag-2 inactive | HTR5A ag conf inactive
Cc1ccc(C)c(S(=O)(=O)N/N=C/c2ccc(F)cc2)c1	HTR5A ag ctr 15 | MOR-DOR ag-2 inactive | HTR5A ag conf inactive
COc1ccccc1C(=O)OCC(=O)c1cccc([N+](=O)[O-])c1	none
COc1cc(/C=N/NC(=O)c2ccc(COc3cc(C)ccc3C(C)C)cc2)cc(OC)c1O	none
C=CCOc1cccc(/C=C2\C(=O)N(Cc3ccc(C)cc3)C(C)=C2C(=O)OC)c1	none
Cc1ccc(C(=O)c2c3ccc([N+](=O)[O-])cc3[n+]([O-])n2CCCC(N)=O)cc1	HTR5A ag ctr 17 | MOR-DOR ag-2 inactive | HTR5A ag conf inactive
CCN(CC)CCNC(=O)c1ccc(NC(=O)COc2ccc3c(c2)CCC3)cc1	HTR5A ag ctr 17.0 | MOR-DOR ag-2 inactive | HTR5A ag conf inactive
OCC#CCSc1nnc(-c2ccncc2)o1	HTR5A ag ctr 16 | MOR-DOR ag-2 20 | HTR5A ag conf inactive
O=C(CNc1cc(S(=O)(=O)N2CCOCC2)ccc1N1CCCC1)Nc1ccc(Cl)cc1	none
CCN(CC)S(=O)(=O)c1ccc(C(=O)NCC2(N3CCOCC3)CCCCC2)cc1	none
O=C(NCCc1c[nH]c2ccccc12)C(=O)NCC1OCCCN1S(=O)(=O)c1ccccc1 (configuration not stated)	HTR5A ag ctr 48 | MOR-DOR ag-2 inactive | HTR5A ag conf 47
COc1ccc(CCNC(=O)CN2C(=O)COc3ccc(S(=O)(=O)N4CCCC4)cc32)c(OC)c1	none
COc1ccc(NC(=S)N/N=C2\CC(C)(C)Oc3ccc(OC)cc32)cc1	HTR5A ag ctr 19.2 | MOR-DOR ag-2 inactive | HTR5A ag conf inactive
CCCCNc1c(-c2cccc(-c3cc(C(C)=O)cs3)c2)nc2cc(C)ccn12	HTR5A ag ctr 23.6 | MOR-DOR ag-2 inactive | HTR5A ag conf inactive
O=C(NCC(c1ccco1)N1CCCCC1)c1cccnc1 (configuration not stated)	none
O=C(CCC(=O)NNC(=O)c1ccc(Cl)cc1Cl)NCc1ccccc1	none
Oc1ccc(C2CNCCc3c2cc(O)c(O)c3Cl)cc1 (configuration not stated)	HTR5A ag ctr 32! | MOR-DOR ag-2 inactive | HTR5A ag conf 56
COc1cc(OC)c(C=NNC(=S)NC23CC4CC(CC(C4)C2)C3)c(OC)c1	none
O=C(Nc1ccn(CCCNCc2ccc3c(c2)OCO3)c(=O)n1)OCc1ccccc1	none
COc1ccc2c(c1)/C(=N/OC(=O)c1cccs1)CCC2	HTR5A ag ctr 22 | MOR-DOR ag-2 inactive | HTR5A ag conf 31
